# Records with an inconclusive call do not appear. Entries that show only a call come without a potency. A number with no mark means an inactive call. Activity calls are given as the source filed them. Unless noted, calls come from the whole dose curve; as a rule, active = well fitted curve in the direction sought with a large enough effect in the repeat runs; inconclusive = weak or mixed curves; inactive = no such curve, though single readings can be large; an effect the other way counts as inactive or inconclusive.
# What was measured:
# [1] = target: Retinoic acid receptor RXR-alpha (Homo sapiens) (UniProt P19793); test: qHTS assay to identify small molecule agonists of the RXR signaling pathway (AID 1159527; calls by dose curve; note: nearly all actives have a fitted effect of over 35% in size); details: HEK293T RXRa-UAS-bla, beta-lactamase ratio, 16 h; series mostly up to 76.8 µM
# Chain of Retinoic acid receptor RXR-alpha (Homo sapiens) (P19793 whole entry, looked up): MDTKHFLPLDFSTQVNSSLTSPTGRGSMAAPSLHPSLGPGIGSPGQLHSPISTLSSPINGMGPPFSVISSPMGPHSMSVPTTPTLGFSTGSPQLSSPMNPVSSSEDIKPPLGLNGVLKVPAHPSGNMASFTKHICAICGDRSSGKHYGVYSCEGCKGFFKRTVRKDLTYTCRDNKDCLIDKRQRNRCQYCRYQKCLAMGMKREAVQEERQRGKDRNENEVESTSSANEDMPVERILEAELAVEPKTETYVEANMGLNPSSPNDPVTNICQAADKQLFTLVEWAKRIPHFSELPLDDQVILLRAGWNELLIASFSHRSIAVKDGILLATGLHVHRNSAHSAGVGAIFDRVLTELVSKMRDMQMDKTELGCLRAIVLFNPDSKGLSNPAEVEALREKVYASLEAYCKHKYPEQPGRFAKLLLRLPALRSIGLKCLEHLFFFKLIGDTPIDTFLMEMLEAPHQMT
# Summary of the method: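 Compounds in DMSO were added to RXR-alpha-UAS-bla HEK 293T cells kept in 2% charcoal-stripped serum, and incubated 16 hr at 37 C with 5% CO2. Reporter signal came from a 2 hr B/G FRET substrate step.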
# [2] = qHTS assay to identify small molecule agonists of the RXR signaling pathway - cell viability counter screen (AID 1159529); details: RXR-alpha-bla HEK293T viability, CellTiter-Glo, 16 h; series mostly up to 76.8 µM;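 note: HEK 293T cells carrying an RXR-alpha UAS beta-lactamase reporter; nearly all actives have a fitted effect of over 50% in size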
# Summary of the method: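 Counter screen: CellTiter-Glo luminescence. Cells: RXR-alpha-UAS-bla HEK 293T. Medium: 2% charcoal-stripped FBS. Treatment: 16 h, 37 C. Reagent incubation: 30 min, RT.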
# [3] = qHTS assay to identify small molecule antagonists of the retinoid acid receptor (RAR) signaling pathway - cell viability counter screen (AID 1159551); details: C3RL4 cells viability, ATP luminescence (CellTiter-Glo), 6 h; series mostly up to 92.4 µM; note: nearly all actives have a fitted effect of over 35% in size
# Summary of the method: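 Luminescent ATP quantitation (CellTiter-Glo) gave cell viability in C3RL4 cells exposed to test chemicals for 6 h at 37 C alongside 1 uM final retinol.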
# [4] = qHTS assay to identify small molecule antagonists of the estrogen related receptor (ERR) signaling pathway (AID 1224819;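 note: luminescence from an ERR-driven luciferase reporter measured with One-Glo reagent; nearly all actives have a fitted effect of over 50% in size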); details: ERR reporter cell line, luciferase inhibition; series mostly up to 46.1 µM
# Summary of the method: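 Seed ERR cells 2,000/well; rest 6 h at 37 C/5% CO2; pin compounds in DMSO; incubate 18 h at 37 C; add One-Glo; wait 30 min at room temperature; measure luminescence.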
# [5] = qHTS assay to identify small molecule agonists of the estrogen related receptor (ERR) signaling pathway (AID 1224820); details: ERR reporter cell line, luciferase agonist mode; series mostly up to 46.1 µM
# Summary of the method: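 ERR reporter cells (NTP line) plated 2,000/well, incubated 6 h at 37 C/5% CO2, then pinned with compounds in DMSO and held 18 h at 37 C. One-Glo added; luminescence read after 30 min at room temperature.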
# [6] = test system: estrogen-related receptor alpha (ERRalpha) with PGC-1alpha coactivator, human; test: qHTS assay to identify small molecule antagonists of the estrogen related receptor signaling pathway with the pleiotropic PPARgamma coactivator (PGC) (AID 1224821; calls by dose curve;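 note: lower luminescence signal means antagonism of PGC/ERR signalling; nearly all actives have a fitted effect of over 50% in size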); details: ERR/PGC reporter cell line, luciferase, antagonist mode; series mostly up to 46.1 µM
# Summary of the method: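 Cells engineered for PGC/ERR signalling (line from NTP) were plated 6 h at 37 C/5% CO2, then exposed to DMSO-dissolved compound for 18 h at 37 C. Luciferase activity was read by One-Glo luminescence after 30 min at room temperature.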
# [7] = qHTS assay to identify small molecule antagonists of the estrogen related receptor signaling pathway with the pleiotropic PPARgamma coactivator (PGC) cell viability counter screen (AID 1224822;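 note: viability read after 17.5 h compound exposure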); details: ERR/PGC reporter cell line viability counter screen; series mostly up to 46.1 µM
# Summary of the method: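 Cells: PGC/ERR, 2,000/well, 1536-well format. Pre-incubation 6 h, 37 C/5% CO2. Compound exposure 17.5 h, 37 C. Detection: CellTiter-Fluor, 30 min, fluorescence.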
# [8] = qHTS assay to identify small molecule agonists of the estrogen related receptor signaling pathway with the pleiotropic PPARgamma coactivator (PGC) (AID 1224823); details: ERR/PGC reporter cell line, luciferase agonist mode; series mostly up to 46.1 µM
# Summary of the method: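 PGC/ERR reporter cells were seeded, rested 6 h at 37 C/5% CO2, then exposed to compounds in DMSO by pin transfer for 18 h at 37 C. Luciferase activity was read as luminescence after One-Glo reagent and 30 min at room temperature.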
# [9] = qHTS assay to identify small molecule antagonists of the retinoic acid receptor (RAR) signaling pathway (AID 1159552; note: nearly all actives have a fitted effect of over 50% in size); details: C3RL4 RARE luciferase reporter, retinol-stimulated, 6 h; series mostly up to 92.4 µM
# Summary of the method: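 Antagonism of retinol-induced RARE reporter activity was measured in C3RL4 cells. Exposure to compounds and 1 uM final retinol lasted 6 hr at 37 C, with luminescence as endpoint.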
# [10] = qHTS assay to identify small molecule agonists of the retinoic acid receptor (RAR) signaling pathway (AID 1159553); details: C3RL4 RARE luciferase reporter, agonist, 6 h; series mostly up to 73.3 µM; note: potency is the fitted concentration of half-maximal effect
# Summary of the method: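 Luminescence from a RARE-driven luciferase reporter in C3RL4 cells served as the read-out, measured after 30 min with detection reagent at room temperature. Compounds in DMSO were applied for 6 hr at 37 C following overnight seeding.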
structure (smiles),measurement,setting,value
CC(=O)CCCCn1c(=O)c2c(ncn2C)n(C)c1=O,Potency,[1],inactive
same,outcome,[2],inactive
same,outcome,[3],inactive
same,outcome,[4],inactive
same,outcome,[5],inactive
same,outcome,[6],inactive
same,outcome,[7],inactive
same,outcome,[8],inactive
CCOC(=O)c1ncn2c1CN(C)C(=O)c1cc(F)ccc1-2,Potency,[1],inactive
same,outcome,[2],inactive
same,outcome,[3],inactive
same,outcome,[7],inactive
NC(CO)C(=O)NNCc1ccc(O)c(O)c1O (stereo not drawn),Potency,[1],inactive
same,outcome,[2],inactive
same,outcome,[4],inactive
same,outcome,[5],inactive
same,outcome,[6],inactive
same,outcome,[7],inactive
same,outcome,[8],inactive
NCCS,Potency,[1],inactive
same,outcome,[2],inactive
same,outcome,[4],inactive
same,outcome,[5],inactive
same,outcome,[6],inactive
same,outcome,[7],inactive
same,outcome,[8],inactive
O=C1c2ccccc2C(=O)c2cc(S(=O)(=O)O)ccc21,Potency,[1],inactive
same,outcome,[2],inactive
same,outcome,[9],inactive
same,Potency,[10],inactive
Cc1cccc(C)c1OCC(C)N (stereo not drawn),Potency,[1],inactive
same,outcome,[2],inactive
same,outcome,[3],inactive
same,outcome,[4],inactive
same,outcome,[5],inactive
same,outcome,[6],inactive
same,outcome,[7],inactive
same,outcome,[8],inactive
O=C1c2ccccc2C(=O)C1c1ccccc1,Potency,[1],inactive
same,outcome,[2],inactive
same,outcome,[9],inactive
same,Potency,[10],inactive
Nc1nnc(-c2cccc(Cl)c2Cl)c(N)n1,Potency,[1],inactive
same,outcome,[2],inactive
same,outcome,[7],inactive
COP(=O)(OC)OC(c1ccc(Cl)cc1)P(=O)(OC)OC (stereo not drawn),Potency,[1],inactive
same,outcome,[2],inactive
same,outcome,[9],inactive
O=C(CCNNC(=O)c1ccncc1)NCc1ccccc1,Potency,[1],inactive
same,outcome,[2],inactive
same,outcome,[3],inactive
same,outcome,[7],inactive
O=C(Nc1ccc(Cl)c(Cl)c1)C1CC1,Potency,[1],inactive
same,outcome,[2],inactive
same,outcome,[9],inactive
same,Potency,[10],inactive
CCCOC(=O)C(C)O (stereo not drawn),Potency,[1],inactive
same,outcome,[2],inactive
same,outcome,[9],inactive
COCCc1ccc(OCC2CO2)cc1 (stereo not drawn),Potency,[1],inactive
same,outcome,[2],inactive
same,outcome,[9],inactive
CCCN1C[C@H](CSC)C[C@@H]2c3cccc4[nH]cc(c34)C[C@H]21,Potency,[1],inactive
same,outcome,[2],inactive
same,outcome,[7],inactive
CNS(=O)(=O)CCc1ccc2[nH]cc(C3CCN(C)CC3)c2c1,Potency,[1],inactive
same,outcome,[2],inactive
same,outcome,[3],inactive
same,outcome,[7],inactive
C#CC(C)N(C)C(=O)Nc1ccc(Cl)cc1 (stereo not drawn),Potency,[1],inactive
same,outcome,[2],inactive
same,outcome,[9],inactive
same,Potency,[10],38.5 µM (active)
COc1ccc(S(=O)(=O)N2c3ccc(Cl)cc3[C@@](O)(c3ccccc3Cl)[C@H]2C(=O)N2CCC[C@@H]2C(N)=O)cc1OC,Potency,[1],inactive
same,outcome,[2],inactive
same,outcome,[3],inactive
same,Potency,[10],inactive
O=C(NCCc1c[nH]c2ccccc12)c1cccnc1,Potency,[1],inactive
same,outcome,[2],inactive
same,outcome,[9],inactive
same,Potency,[10],21.1 µM (active)
CC(=O)Nc1cccc(C)c1,Potency,[1],inactive
same,outcome,[2],inactive
same,outcome,[9],inactive
same,Potency,[10],inactive
CN1CCN(CC(=O)N2c3ccccc3C(=O)Nc3cccnc32)CC1,activation,[1],4.73% [at 6.98 µM]
same,"activity change, negative = cytotoxicity",[2],0.873% [at 6.97 µM]
same,"activity change, negative = cytotoxicity",[3],0.488% [at 8.39 µM]
same,outcome,[4],inactive
same,outcome,[5],inactive
same,outcome,[7],inactive
same,outcome,[8],inactive
CN(CCOc1ccc(NS(C)(=O)=O)cc1)CCc1ccc(NS(C)(=O)=O)cc1,Potency,[1],inactive
same,outcome,[2],inactive
same,outcome,[3],inactive
same,outcome,[7],inactive
COc1ccc(C2CNC(=O)C2)cc1OC1CCCC1 (stereo not drawn),Potency,[1],inactive
same,outcome,[2],inactive
same,outcome,[4],inactive
same,outcome,[5],inactive
same,outcome,[6],inactive
same,outcome,[7],inactive
same,outcome,[8],inactive
C=Cc1ccccn1,Potency,[1],inactive
same,outcome,[2],inactive
same,Potency,[10],inactive
CC(C)=O,Potency,[1],inactive
same,outcome,[2],inactive
same,Potency,[10],inactive
FC(F)(F)c1ccccc1-n1ccnc1,Potency,[1],inactive
same,outcome,[2],inactive
same,outcome,[3],inactive
same,Potency,[10],inactive
same,outcome,[7],inactive
N[C@@H](COP(=O)(O)O)C(=O)O,activation,[1],7.83% [at 15.8 µM]
same,"activity change, negative = cytotoxicity",[2],11.4% [at 15.8 µM]
same,"activity change, negative = cytotoxicity",[3],-0.284% [at 19 µM]
same,outcome,[7],inactive
CCN(CC)CC(=O)Nc1c(C)cccc1C,Potency,[1],inactive
same,outcome,[2],inactive
same,outcome,[3],inactive
same,Potency,[10],inactive
same,outcome,[4],inactive
same,outcome,[5],inactive
same,outcome,[6],inactive
same,outcome,[7],inactive
same,outcome,[8],inactive
CCOC(=O)CC(=O)c1ccccc1,Potency,[1],inactive
same,outcome,[2],inactive
same,outcome,[9],inactive
C[C@@H](O)[C@H]1C(=O)N2C(C(=O)O)=C(SCCN=CN)C[C@H]12,Potency,[1],inactive
same,outcome,[2],inactive
same,outcome,[3],inactive
same,outcome,[4],inactive
same,outcome,[5],inactive
same,outcome,[6],inactive
same,outcome,[7],inactive
same,outcome,[8],inactive
O=P(O)(O)OP(=O)(O)O,Potency,[1],inactive
same,outcome,[2],inactive
same,outcome,[9],inactive
same,Potency,[10],inactive
CC(C)NCC(O)COc1ccc(COCCOC(C)C)cc1 (stereo not drawn),Potency,[1],inactive
same,outcome,[2],inactive
same,outcome,[3],inactive
same,outcome,[7],inactive
CC(C)NCC(O)COc1cccc2[nH]ccc12 (stereo not drawn),Potency,[1],inactive
same,outcome,[2],inactive
same,outcome,[3],inactive
same,outcome,[7],inactive
Cc1cc(C(C)(C)C)c(O)c(C)c1CC1=NCCN1,Potency,[1],inactive
same,outcome,[2],inactive
same,outcome,[3],inactive
same,outcome,[7],inactive
CC(C)=CCOC(=O)c1ccccc1,Potency,[1],inactive
same,outcome,[2],inactive
same,outcome,[9],inactive
same,Potency,[10],inactive

# Source: PubChem BioAssay (Tox21)
